Assay [1] concerns Human papillomavirus type 1a protein E7 (residues 44-93). The experiment in a line: small molecules binding HPV E7 44-93 – biochemical, small-molecule microarray, residues 44-93, 635 nm fluorescence, primary screen (AID 1108).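 Also: E7 fragment applied at 1 µg/mL in TBST for 1 h at 4 C; score combines spot fluorescence with its signal to noise ratio.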 The following applies: fluorescence 635 nm, higher = more signal.
Assay [2] in a line: hepatitis C replication reporter changes, two-sided – Huh7 cells, luciferase reporter, HCV replication inhibitor project, primary screen (AID 1109).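 Also: huh7 hepatoma cells harbouring a luciferase neomycin HCV replicon reporter; luciferase luminescence as measure of HCV replicon replication; test concentration not given here.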 As to conditions: Huh7 HCV replicon luciferase reporter, 48 h; higher = more signal. (Reporter assays use an easily measured gene product as a stand-in for the process of interest.)
The target in assay [3] is Left-right determination factor 2 (Homo sapiens) (UniProt O00292). The experiment in a line: small molecules binding LEFTY2 protein – biochemical, small-molecule microarray, 635 nm fluorescence scan, primary screen (AID 1110). As to conditions: higher = more signal.
The target of assay [4] is Calmodulin-1 (Homo sapiens) (UniProt P0DP23). The experiment in a line: small molecules binding calmodulin-1 with EGTA – biochemical, small-molecule microarray, Cy5-labelled CALM1, profiling panel (AID 1111).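 Also: labelled calmodulin applied in Tris saline Tween buffer holding calcium plus EGTA and DTT.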 As to conditions: Cy5-CALM1 binding fluorescence, higher = more signal.
Assay [5] shares this target. As to the kind of experiment: small molecules binding Ca-loaded calmodulin-1 – biochemical, small-molecule microarray, Cy5-labelled CALM1, plus calcium, artefact control for SMM control-protein annotation, profiling panel (AID 1112).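 Also: score merges spot fluorescence with signal to noise from triplicate slides.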 The following applies: Cy5-CALM1 binding fluorescence, higher = more signal.
The nature of assay [6]: probe aWnt5a binding to arrayed compounds – biochemical, biotinylated probe, 635/667 nm fluorescence, primary screen (AID 1113).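 Also: score merges 667 nm fluorescence intensity with signal-to-noise per printed feature.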 The following applies: small-molecule microarray, higher = more signal.
A short description of assay [7]: probe aShh binding to arrayed compounds – biochemical, biotinylated probe, 635/667 nm fluorescence, primary screen (AID 1114).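 Also: probe is biotin-labelled aShh protein from a stem cell growth factor screen; measures binding of labelled protein to compounds printed on the slide; score merges feature fluorescence at 667 nm with signal-to-noise.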 The following applies: small-molecule microarray, higher = more signal.
A short description of assay [8]: probe aNog binding to arrayed compounds – biochemical, biotinylated probe, 635/667 nm fluorescence, primary screen (AID 1115).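 Also: probe is biotinylated aNog protein used at 0.15 µg/mL for 1 h at 4 C; z-score combines 667 nm fluorescence of each spot with its signal to noise.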 As to conditions: small-molecule microarray, higher = more signal.
For assay [9], the target named is Torsin-1A-interacting protein 1 (Homo sapiens) (UniProt Q5JTV8). As to the kind of experiment: compound microarray binding of lysate hLAP1 – cell lysate, small-molecule microarray, COS7 lysate, 635/667 nm fluorescence, primary screen (AID 1116). As to conditions: 635 nm fluorescence, higher = more signal.
Assay [10] deals with Alpha-bungarotoxin (Bungarus multicinctus) (UniProt P60615). As to the kind of experiment: compounds binding labelled alpha-BTX control protein – biochemical, small-molecule microarray, Alexa647 label, 635/667 nm fluorescence, artefact control for SMM control protein annotation, profiling panel (AID 1117). As to conditions: alpha-BTX-A647 binding fluorescence, higher = more signal.

A further assay has as its target Albumin (Bos taurus) (UniProt P02769). The experiment in a line: compounds binding labelled BSA control protein – biochemical, small-molecule microarray, Alexa647 label, 635/667 nm fluorescence, artefact control for SMM control protein annotation, profiling panel (AID 1118).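 Also: score merges 667 nm emission intensity and signal-to-noise per printed compound spot.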 As to conditions: BSA-A647 binding, fluorescence 635 nm, higher = more signal.
A short description of assay [11]: probe aXIP binding to arrayed compounds – biochemical, NeuroSMM set, 635/667 nm fluorescence, primary screen (AID 1119).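 Also: probe is the protein aXip251-270 applied at 1 µg/mL to compound-printed slides; binding of probe to printed compounds measured as 667 nm fluorescence plus signal to noise.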 As to conditions: small-molecule microarray, higher = more signal, called active from +8 up or from −8 down.
Assay [12] is described as follows: probe aNOTCH3 binding on compound microarray – biochemical, small-molecule microarray, 635/667 nm fluorescence, primary screen (AID 1120).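 Also: probe is a biotin-tagged antibody raised against NOTCH3 rather than NOTCH3 protein; score merges spot fluorescence near 667 nm with spot signal to noise.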 As to conditions: higher = more signal.
Assay [13] in a line: probe aNOTCH2 binding on compound microarray – biochemical, small-molecule microarray, 635/667 nm fluorescence, primary screen (AID 1121).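 Also: score merges feature fluorescence read at 667 nm with its signal to noise.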 The following applies: higher = more signal.
In assay [14] the target is Carbonic anhydrase 2 (Homo sapiens) (UniProt P00918). The experiment in a line: compounds binding carbonic anhydrase 2 – biochemical, small-molecule microarray, Alexa647-labelled CAII, profiling panel (AID 1122). As to conditions: CAII-A647 binding fluorescence, higher = more signal.
The nature of assay [15]: COS7 lysate on small-molecule microarray, probe aHis, 635 nm (AID 1123).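 Also: z-score combines 667nm fluorescence intensity with signal-to-noise per printed compound spot.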 As to conditions: COS7 cell lysate, fluorescence, higher = more signal.
A short description of assay [16]: probe aLAP1 signal on lysate-treated microarray – cell lysate, small-molecule microarray, COS7 lysate, primary screen (AID 1124).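 Also: lysate comes from COS7 cells expressing LAP1 and is applied at 0.3 µg/mL; score merges spot fluorescence near 667 nm with signal-to-noise over triplicate slides.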 The following applies: probe aLAP1, fluorescence, higher = more signal.
For a further assay, the system named is Sam68 (KHDRBS1). As to the kind of experiment: compounds binding KHDRBS1 protein – biochemical, small-molecule microarray, 635 nm fluorescence, primary screen (AID 1125).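 Also: score merges 667 nm channel intensity with signal to noise over triplicate slides.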 The following applies: higher = more signal.
Assay [17] concerns Chordin-like protein 2 (CHRDL2). As to the kind of experiment: compounds binding chordin-like 2 – biochemical, small-molecule microarray, 635 nm fluorescence, primary screen (AID 1126).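 Also: printed compound slides probed with Chrdl2 protein at 4 µg/mL for 1 h at 4 C; score merges 667 nm emission intensity with signal to noise over three replicate slides.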 As to conditions: fluorescence 635 nm, higher = more signal.
For assay [18], the target named is Concanavalin-A (Canavalia ensiformis) (UniProt P02866). The experiment in a line: compounds binding concanavalin A lectin – biochemical, small-molecule microarray, Alexa647 label, 635 nm, artefact control for SMM control protein annotation, primary screen (AID 1127).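 Also: z combines 667 nm emission intensity with signal-to-noise across three replicate slides.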 The following applies: ConA-A647 binding fluorescence, higher = more signal.

Structures are written as SMILES. The source made the active and inactive calls.

Sequence of Albumin (Bos taurus) (P02769 whole entry, looked up): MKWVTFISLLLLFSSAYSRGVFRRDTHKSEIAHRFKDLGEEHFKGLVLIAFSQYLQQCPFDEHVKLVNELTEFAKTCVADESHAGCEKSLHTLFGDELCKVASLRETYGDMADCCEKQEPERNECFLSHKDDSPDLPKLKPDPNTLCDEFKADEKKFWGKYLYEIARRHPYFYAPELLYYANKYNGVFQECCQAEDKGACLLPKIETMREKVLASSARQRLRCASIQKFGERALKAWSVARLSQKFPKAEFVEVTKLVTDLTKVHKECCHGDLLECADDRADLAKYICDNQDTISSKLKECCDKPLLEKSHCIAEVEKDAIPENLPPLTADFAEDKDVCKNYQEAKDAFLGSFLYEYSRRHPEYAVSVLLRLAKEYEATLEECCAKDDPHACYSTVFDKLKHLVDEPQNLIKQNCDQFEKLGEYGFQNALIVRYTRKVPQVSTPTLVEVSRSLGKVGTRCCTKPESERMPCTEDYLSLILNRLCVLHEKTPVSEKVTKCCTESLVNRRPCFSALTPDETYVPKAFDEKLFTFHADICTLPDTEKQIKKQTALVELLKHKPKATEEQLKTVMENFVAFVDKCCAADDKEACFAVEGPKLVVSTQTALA
Sequence of Alpha-bungarotoxin (Bungarus multicinctus) (P60615 whole entry, looked up): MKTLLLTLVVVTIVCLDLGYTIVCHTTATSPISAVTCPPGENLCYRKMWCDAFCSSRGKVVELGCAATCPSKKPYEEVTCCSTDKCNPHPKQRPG
Sequence of Left-right determination factor 2 (Homo sapiens) (O00292 whole entry, looked up): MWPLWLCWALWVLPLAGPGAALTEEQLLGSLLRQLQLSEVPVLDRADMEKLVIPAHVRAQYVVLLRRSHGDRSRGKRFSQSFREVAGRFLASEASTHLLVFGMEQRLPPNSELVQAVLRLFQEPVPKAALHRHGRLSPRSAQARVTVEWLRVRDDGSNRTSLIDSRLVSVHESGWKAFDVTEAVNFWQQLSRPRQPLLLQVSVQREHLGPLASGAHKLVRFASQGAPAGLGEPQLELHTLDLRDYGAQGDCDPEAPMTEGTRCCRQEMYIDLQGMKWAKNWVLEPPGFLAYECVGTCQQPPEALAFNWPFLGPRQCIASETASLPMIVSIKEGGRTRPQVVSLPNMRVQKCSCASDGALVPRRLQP
Sequence of Torsin-1A-interacting protein 1 (Homo sapiens) (Q5JTV8 whole entry, looked up): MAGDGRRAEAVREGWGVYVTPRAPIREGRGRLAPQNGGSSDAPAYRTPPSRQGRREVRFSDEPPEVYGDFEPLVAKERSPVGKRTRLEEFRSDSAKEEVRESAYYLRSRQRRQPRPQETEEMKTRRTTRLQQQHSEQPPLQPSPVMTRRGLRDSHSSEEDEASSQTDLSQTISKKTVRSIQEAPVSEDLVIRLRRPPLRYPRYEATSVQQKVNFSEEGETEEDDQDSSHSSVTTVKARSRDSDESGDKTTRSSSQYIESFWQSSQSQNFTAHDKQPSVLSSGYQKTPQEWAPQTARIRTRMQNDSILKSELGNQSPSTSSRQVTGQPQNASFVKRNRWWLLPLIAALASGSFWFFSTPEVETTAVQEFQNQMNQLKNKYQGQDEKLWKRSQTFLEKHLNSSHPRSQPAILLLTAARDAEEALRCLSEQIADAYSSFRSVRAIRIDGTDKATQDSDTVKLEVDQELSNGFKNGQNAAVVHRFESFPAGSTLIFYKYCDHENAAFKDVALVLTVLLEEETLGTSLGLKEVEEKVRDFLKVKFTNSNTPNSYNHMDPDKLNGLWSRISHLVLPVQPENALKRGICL
Sequence of Concanavalin-A (Canavalia ensiformis) (P02866 whole entry, looked up): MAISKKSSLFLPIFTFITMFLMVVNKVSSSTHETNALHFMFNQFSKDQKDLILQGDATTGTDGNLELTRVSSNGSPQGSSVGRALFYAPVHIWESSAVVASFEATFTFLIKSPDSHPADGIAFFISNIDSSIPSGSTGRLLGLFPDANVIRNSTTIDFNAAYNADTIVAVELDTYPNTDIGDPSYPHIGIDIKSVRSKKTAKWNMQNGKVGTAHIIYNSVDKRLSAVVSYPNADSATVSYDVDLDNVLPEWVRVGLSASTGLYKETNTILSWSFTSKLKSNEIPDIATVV

Consider `Cc1ccc(S[C@]2(C(=O)NCCN3CCOCC3)CC(=O)N(C3Cc4ccccc4C3)[C@@H]2c2ccc(CO)cc2I)cc1`, for which the composite z-score in assay [1] is 0.0913; in [3] it was -1.71; in [4] it was -0.0071; in assay [5], -0.0474; in [6], 0.0718; in [7] it was -0.0553. The composite z-score in assay [8] is 0.79; in assay [9], 0.0697; in [10], 1.74; with Albumin (Bos taurus), 0.545; in [12], -0.0903; in assay [13], 0.116. Besides, the composite z-score in [14] is 0.576; in assay [15] it was 1.42; in assay [16], 0.39; in the assay on Sam68 (KHDRBS1), 0.458; in assay [17] it was -2.56; in assay [18], -0.587. Moreover, in [2], the z-score was -1.69. Further, the composite Z-score in assay [11] was 2.61 (inactive).

With `O=C1C2C=CC(C(O)Cc3ccccc3)N(Nc3ccc([N+](=O)[O-])cc3)C2C(=O)N1c1ccccc1` (stereo not given), the composite z-score stood at 0.508 in assay [1]; 0.0886 in assay [3]; 0.417 in assay [4]; 0.426 in assay [5]; 0.159 in assay [6]; 0.203 in assay [7]. In addition, the composite z-score was found to be 0.905 in assay [8]; 0.937 in assay [9]; 0.307 in [10]; 0.944 with Albumin (Bos taurus); 0.357 in assay [12]; 0.401 in assay [13]. Further, the composite z-score in assay [14] turned out to be 0.759; in assay [15], 1.02; in assay [16], 0.517; in the assay with Sam68 (KHDRBS1), 0.719; in assay [17], 0.709; in [18] it was 0.185. Also, in [2], the z-score was -0.531. Further, in assay [11], the composite Z-score is -0.205 (inactive).

Consider `CCCC=C(CCC)[C@@H](NC(=O)c1ccc(C(F)(F)F)cc1)c1ccccc1`, for which the composite z-score in assay [1] was 1.17; in [3], -0.0957; in assay [4], 0.815; in assay [5] it was 0.793; in assay [6], 0.0094; in assay [7], 0.213. For the same molecule, the composite z-score in assay [8] was 0.644; in [9], 0.432; in assay [10], 0.25; with Albumin (Bos taurus) it was -0.0332; in assay [12] it was 0.191; in [13], -0.0007. Further, the composite z-score in assay [14] is 0.104; in assay [15], 1.29; in assay [16] it was -0.805; in the assay with Sam68 (KHDRBS1), 0.989; in assay [17] it was -0.815; in assay [18], 0.483. Besides, the z-score in assay [2] was -1.43. In addition, the composite Z-score in assay [11] is 0.0895 (inactive).

With `CCOC(=O)C1=CC[C@@H](c2ccccc2)N(S(=O)(=O)c2ccc(C)cc2)[C@H]1C`, the composite z-score in assay [1] is 1.47; in assay [3] it was 0.902; in assay [4], 0.764; in assay [5], 0.665; in assay [6], 0.101; in assay [7], -0.214. For the same molecule, the composite z-score stood at 0.787 in [8]; 0.682 in assay [9]; 1.74 in [10]; 0.972 in the assay with Albumin (Bos taurus); 0.29 in assay [12]; 0.0832 in [13]. Besides, the composite z-score in assay [14] was 0.671; in assay [15], 2.49; in assay [16], 0.689; with Sam68 (KHDRBS1), 1.29; in assay [17] it was 0.416; in assay [18], 1.05. The z-score in assay [2] is -2.88. In [11], the composite Z-score is 0.102 (inactive).

On to `C=CCC(OC(C)=O)[C@@H]1[C@@H](N(Cc2cccc3ccccc23)C(=O)c2ccc(C)cc2)c2cc(OCCCO)ccc2N1C(=O)c1ccc(-c2ccccc2)cc1` (stereo not given in full), for which the composite z-score in assay [1] was 0.479; in assay [3] it was 0.111; in assay [4] it was -0.355; in assay [5] it was -0.065; in assay [6], -0.135; in [7] it was -0.273. The composite z-score in assay [8] was -0.241; in assay [9] it was -0.144; in assay [10], -0.218; in the assay with Albumin (Bos taurus) it was -0.0575; in assay [12] it was 0.102; in assay [13], -0.0398. Besides, the composite z-score in assay [14] is 0.507; in assay [15], 0.143; in assay [16], -0.105; in the assay on Sam68 (KHDRBS1) it was -0.087; in assay [17], 0.114; in [18], -0.227. Besides, the z-score in assay [2] was -0.852. Besides, the composite Z-score in assay [11] was -0.0961 (inactive).

`CC(C)[Si](OCC[C@H]1O[C@]2(C(=O)N(Cc3ccccc3)c3ccccc32)[C@@H](C)[C@@H]1[Si](C)(C)O)(C(C)C)C(C)C`: the composite z-score is 0.161 in assay [1]; -0.261 in assay [3]; 0.214 in assay [4]; 0.3 in [5]; -0.216 in assay [6]; 0.0204 in assay [7]. The composite z-score in [8] was 0.0073; in [9] it was 0.153; in assay [10], -0.513; with Albumin (Bos taurus), 0.114; in assay [12], 0.0026; in [13] it was -0.148. The composite z-score in [14] is 0.191; in [15], 0.379; in [16], 0.0893; in the assay with Sam68 (KHDRBS1), 0.0631; in assay [17], -0.0644; in [18], 0.367. The z-score in assay [2] is -1.22. In [11], the composite Z-score is -0.0745 (inactive).

These data come from PubChem BioAssay.
